Data on 86 compounds can be found in PubChem BioAssay AID651958 (The Scripps Research Institute Molecular Screening Center, 2012).

The structures appear in SMILES notation. “And” between values parts separate entries of the source, which are not always exact repeats. Equal entries are not always repeated. Screen size: about 370,000 compounds; about 2,000 (0.54%) were called active. The entries come from a sample that favours actives as a whole. Values without a mark were called inactive. No stated cut-off is given here; in the data, active means inhibition above about 30%; inactive means the rest.

The term inhibition denotes the relative decrease from the control value, in per cent.

In this test the test system is Crimean-Congo hemorrhagic fever virus L polyprotein viral ovarian tumor (vOTU) protease domain. Put plainly: CCHFV vOTU protease inhibitors, primary screen, biochemical, Pep-AMC substrate, fluorescence (AID 651958). Further: 0% = vehicle wells with enzyme and 100% = no enzyme wells. The settings on record: at 11.5 µM, active compounds read high.
As to `CCc1ccc2c(c1)C1(NN=C(c3ccccc3)S1)C(=O)N2` (stereo unspecified), the inhibition is 1.82%.

Take `O=[N+]([O-])c1ccc(NS(=O)(=O)c2ccccc2)c(Cl)c1`: the inhibition was 12.9%.

Consider `O=C1C=C(NS(=O)(=O)c2ccccc2)C(=O)c2ccccc21`, for which the inhibition was 41.9% (active).

In the case of `Cc1ccccc1CSc1nnc(-c2ccccc2)c(=O)[nH]1`, the inhibition is -2.29%.

Turning to `CCOC(=O)C1C(c2ccc(O)cc2)NC(=O)NC1(O)C(F)(F)F` (stereo unspecified), the inhibition was -18.4%.

Turning to `CCCCCCN1C[C@@H](O)[C@H](n2cc(COC(=O)c3ccccc3)nn2)C[C@@H]1c1ccc(Cl)cc1`, the inhibition was -5.93%.

As to `CCOc1ccccc1NC(=O)c1cc(S(=O)(=O)N2CCC3(CC2)OCCO3)ccc1F`, the inhibition is -13.4%.

With `CCCCC(O)(CCCC)C(=O)NN(C(=O)CCl)c1ccccc1`, the inhibition is 8.68%.

With `COc1ccc(C(C#N)N2N=C(C)CC2(C)C)cc1` (stereo unspecified), the inhibition was 4.09%.

`COCCn1nnnc1C(c1cc2ccc(OC)cc2[nH]c1=O)N1CCc2ccccc2C1` (stereo unspecified): the inhibition is 103% (active).

For the compound `COc1ccc(/C=N/NC(=O)Cn2cc(C(F)(F)F)ccc2=O)cc1`, the inhibition is 4.22%.

For the compound `O=C(Nc1ccc(F)cc1)C(=O)c1cn(CC(=O)N2CCOCC2)c2ccccc12`, the inhibition was -0.24%.

As to `C[C@]12C=CC(=O)C=C1CC[C@@H]1[C@@H]2C(=O)C[C@@]2(C)[C@H]1CC[C@]2(O)C(=O)CO`, the inhibition was 0.7% and 3.02%.

As for `O=S(=O)(Nc1ccc2[nH]ncc2c1)c1ccccc1Cl`, the inhibition was -2.37%.

With `CSc1ncc(C(=O)Nc2ccc(C)cc2C)c(C)n1`, the inhibition was -3.39%.

With `Cc1nn(CCCC(=O)NCc2ccccc2Cl)c(=O)c2nccn12`, the inhibition is 3.6%.

`Cc1ccc(NS(=O)(=O)c2ccc(N/N=C/c3ccccc3OCC(=O)O)c([N+](=O)[O-])c2)c(C)c1`: the inhibition is 49.3% (active).

Take `COc1ccc(/C=C2\N=C3CCCN3C2=O)cc1`: the inhibition is 5.48%.

Turning to `C=CCn1c(SCc2cccc(F)c2)nc2cc(C(=O)N3CCC(C(N)=O)CC3)ccc2c1=O`, the inhibition was 14.2%.

For `O=S(=O)(Nc1ccc(O)c2ccccc12)c1ccc(OC(F)(F)F)cc1`, the inhibition was 72.5% (active).

Turning to `CC(=O)N=c1ncn(CC(COC(C)=O)OC(C)=O)c2nc[nH]c12` (stereo unspecified), the inhibition is 6.99%.

As to `CCCSc1nc(NCc2ccco2)c2c3c(sc2n1)COC(C)(CC)C3` (stereo unspecified), the inhibition was 30.9% (active).

Consider `CSc1ccccc1NC(=O)c1cc(C2CC2)on1`, for which the inhibition was 11.1%.

In the case of `CC(=O)N1CCN(c2ccc(NCc3ccc(C(C)C)cc3)cc2)CC1`, the inhibition is 34.2% (active).

For `CCC(=O)N(C)C(c1ccccc1Cl)c1nnnn1-c1c(C)cccc1C` (stereo unspecified), the inhibition was -4.14%.

`CC(=O)Nc1ccc(SCC(=O)Nc2ccccc2Oc2ccccc2)cc1`: the inhibition was -1.09%.

As to `Cc1ccc(S(=O)(=O)N2CCN(C(=O)c3cccs3)CC2)cc1`, the inhibition is -14.5%.

For `COc1ccc(C(=O)N2CCN(c3ccc(C(C)=O)cc3F)CC2)cc1S(=O)(=O)NC1CC1`, the inhibition is 12.2%.

Take `COc1cc(NC(=O)COC(=O)c2ccc([N+](=O)[O-])s2)cc(OC)c1OC`: the inhibition was 113% (active).

Regarding `Cc1cccc(C)c1NC1=NC(=S)N(c2ccc(N(C)C)cc2)C1(C)C`, the inhibition is 27.5%.

On to `Cc1ccc(S(=O)(=O)NC2CCCCCC2)cc1C(N)=O`, for which the inhibition is -2.9%.

`CNc1ccc(SC#N)cc1`: the inhibition was 7.09%.

`O=C1NC[C@@H](CCCCN2CCN(CCc3ccc(O)cc3)C(=O)C2=O)N(CC2CCCCC2)C1=O`: the inhibition was -7.64%.

In the case of `Cc1ccc(-n2c(SCC(=O)Nc3cccc4ccccc34)nnc2-c2ccccn2)cc1`, the inhibition is -2.55%.

As to `Cc1cc(C)cc(NC(=S)NCCCN2CCOCC2)c1`, the inhibition was 0.01%.

Turning to `CCCNC(=O)c1ccc(N2CCC3(CC2)CC(c2ccc(Cl)cc2)=NO3)c([N+](=O)[O-])c1`, the inhibition is 5.33%.

`COc1ccc(C(=O)N2CCCC(C(=O)c3ccccc3OC)C2)cc1OC` (stereo unspecified): the inhibition was 4.28%.

Regarding `COCCCN(C(=S)Nc1c(C)cc(C)cc1C)C(C)c1ccncc1` (stereo unspecified), the inhibition is -6.09%.

Consider `CCN(CC(=O)Nc1c(F)cccc1F)C(=O)c1cnc(C)cn1`, for which the inhibition is 32.8% (active).

For `O=C(O)Cc1csc(NC(=O)CSc2nnnn2-c2ccc(O)cc2)n1`, the inhibition was -4.88%.

As to `Cc1cccc(OP(=O)(Oc2cccc(C)c2)OC(c2ccccc2)C(F)(F)F)c1` (stereo unspecified), the inhibition was 2.83%.

`CCCc1ccc(OCC(O)CN2CCN(CCO)CC2)cc1` (stereo unspecified): the inhibition was -10.8%.

As to `CC(C)(C)n1nnnc1C(c1ccccc1F)N1CCN(C(=O)c2ccco2)CC1` (stereo unspecified), the inhibition was 9.18%.

Regarding `Cc1cccc(OCC(=O)Nc2ccc(C(=O)O)cc2NC(=O)COc2cccc(C)c2)c1`, the inhibition was 16.7%.

On to `Cc1cc(OC(C)C(=O)Nc2ccc(S(=O)(=O)Nc3onc(C)c3C)cc2)cc(C)c1Cl` (stereo unspecified), for which the inhibition is 35.2% (active).

For the compound `Cc1ccc(S(=O)(=O)N(C)CC(=O)NCCc2c[nH]c3ccccc23)cc1`, the inhibition was 1.27%.

Take `COP(=O)(OC)C(NC(=O)c1ccc(C)cc1)C(Cl)(Cl)Cl` (stereo unspecified): the inhibition is -12.8%.

On to `Cc1cc(C)cc(NC(=S)NC2CC3CCCC(C2)N3Cc2cccs2)c1` (stereo unspecified), for which the inhibition was -9.42%.

As to `CC(C)NS(=O)(=O)c1ccc(NC(=O)C2CCCCC2)cc1`, the inhibition was -0.67%.

With `COC(=O)c1ccccc1N=Nc1c(C)[nH][nH]c1=O`, the inhibition was -9.29%.

For the compound `Cc1noc(C)c1S(=O)(=O)N(C)C[C@H]1OCCCC[C@@H](C)Oc2ccc(NC(=O)CCCN(C)C)cc2C(=O)N([C@H](C)CO)C[C@@H]1C`, the inhibition is -8.1%.

Regarding `Cn1c(=NC(=O)c2ccc3c(c2)OCCO3)sc2cc(S(C)(=O)=O)ccc21`, the inhibition is -4.23%.

With `CCCn1c(=O)c2ccccc2n2c(SCC(=O)/C(C#N)=C(\C)N)nnc12`, the inhibition is -9.66%.

As to `Cc1cccc(C)c1NC(=O)CNC(=O)Cc1ccc(Br)cc1`, the inhibition is -10.5%.

On to `Cc1cc(C)cc(NC(=S)NCCc2c[nH]c3ccccc23)c1`, for which the inhibition is 30.6% (active).

Take `CCOC(=O)N1CCC(c2cc(=O)n(-c3ccccc3)[nH]2)CC1`: the inhibition was 71.1% (active).

Regarding `O=C(NC1CCN(C(=S)NCc2ccco2)CC1)c1ccc(F)cc1`, the inhibition is 13.2%.

Take `CCOC(=O)c1cc2c(=O)[nH]c(C(Cl)(Cl)Cl)nc2o1`: the inhibition is -3.85%.

`CCNC(=O)N1CCCC(C(=O)c2ccc(-c3ccccc3)cc2)C1` (stereo unspecified): the inhibition is -6.51%.

As to `O=C1C2C3C=CC(C4CC34)C2C(=O)N1/N=C/c1ccc(-c2ccccc2[N+](=O)[O-])o1` (stereo unspecified), the inhibition is 13.7%.

Consider `CCn1nc(C)c(CN2CCN(Cc3ccc(OC)c(C)c3C)C(CCO)C2)c1C` (stereo unspecified), for which the inhibition is -10.4%.

As for `CC(=O)Nc1ccc(NC(=O)CSc2nnnn2-c2ccccc2F)cc1`, the inhibition was 2.7%.

On to `Cc1nc2ccccc2c(=O)n1-c1ccc(F)c(NC(=O)c2cccs2)c1`, for which the inhibition was -0.94%.

As for `Cc1ccc(NC(=S)NCCN2CCOCC2)cc1`, the inhibition is 36.5% (active).

Turning to `Cc1ccc(S(=O)(=O)N[C@H](CO)C(C)C)cc1`, the inhibition was 6.27%.

Take `O=C(Nc1cccc2c1CCCC2)C1CCN(C(=O)NC2CCCCC2)CC1`: the inhibition is -8.92%.

In the case of `O=C(CCS(=O)(=O)c1ccccc1)Nc1ccc(Cl)c(Cl)c1`, the inhibition is 13.1%.

For `Cc1cc(C)nc(-n2ncc3c2CC(c2ccc(C(C)C)cc2)CC3=O)n1` (stereo unspecified), the inhibition was 2.76%.

As for `CC(=O)Nc1ccc(NC(=O)CSc2nnnn2C2CCCCC2)cc1`, the inhibition was -5.32%.

Regarding `CC(C)CCNC(=O)Cn1c(=O)oc2cc(S(=O)(=O)N3CC(C)CC(C)C3)ccc21` (stereo unspecified), the inhibition was 7.1%.

For the compound `Cc1ccc(C2(C(F)(F)F)N=C3Sc4cc(C)cc(C)c4N3C(=O)N2)cc1` (stereo unspecified), the inhibition is -15.2%.

For `COc1cccc(NC(=O)C2C(c3ccccc3)C2(Cl)Cl)c1` (stereo unspecified), the inhibition is -4.86%.

With `O=C(Nc1cccc(S(=O)(=O)N2CCCCC2)c1)c1ccc2c(c1)OCO2`, the inhibition was 30.3% (active).

Consider `CC(C)Cn1c(N)c(C(=O)NCc2cccs2)c2nc3ccccc3nc21`, for which the inhibition is 85.8% (active).

Take `CCN(CC)CCCC(C)n1c2nc(=O)[nH]c(=O)c-2nc2cc(Cl)ccc21` (stereo unspecified): the inhibition is 95.2% (active).

For `O=C(O)CCN1C(=O)CC2(CCCCC2)C1=O`, the inhibition was 2.77%.

For `Cc1ccc(NC(=S)N2CCN(c3ncccn3)CC2)cc1C`, the inhibition is 2.37%.

For the compound `CCCCN(CC(=O)Nc1cccc(S(=O)(=O)N2CCCC2)c1)Cc1nc2ccccc2c(=O)[nH]1`, the inhibition is 3.14%.

As to `CN1[C@H](Cc2ccccc2)COc2cccc(N3CCSCC3)c2S1(=O)=O`, the inhibition was -7.16%.

Turning to `S=C(NCCc1ccccc1)N1CCn2cccc2C1c1ccncc1` (stereo unspecified), the inhibition is 20.5%.

As to `CCNC(=S)N1CCN(c2ncccn2)CC1`, the inhibition was 43.8% (active).

On to `N#Cc1cccc(C(=O)NCC2CCN(C(=O)C(=O)c3cc4ccccc4o3)CC2)c1`, for which the inhibition is 5.69%.

As for `CN1c2ccc(C=O)c3c(C=O)ccc(c23)N(C)C1(C)C`, the inhibition was 65.2% (active).

In the case of `CC(C)[C@H](NC(=O)N1c2ccccc2NC(=O)[C@@H]1C(C)C)C(=O)N[C@H](C(=O)O)c1ccccc1`, the inhibition was -2.64%.

On to `CNc1nccc(-c2ccc(Cl)cc2)c1C#N`, for which the inhibition was -58.4%.

As for `COc1ccc(C(C(=O)NC(C)(C)C)N(C(=O)Cn2nnc3ccccc32)c2ccc(C(C)=O)cc2)cc1O` (stereo unspecified), the inhibition is 21.7%.
